PubChem BioAssay (EPA / NIEHS)
Inconclusive results are not listed. Active and inactive are the calls of the source. The calls were made as follows: active = hit-call score of the fitted dose curve at least 0.9, where 1 is the maximum; inconclusive = response in the unintended direction; inactive = score below 0.9.

The compounds below were run against bovine Estrogen Receptor (ER), ESR1 (gene 407238) (UniProt P49884) (assay: NVS_NR_bER: NovaScreen (NVS) Nuclear Receptor Binding Assay for bovine Estrogen Receptor (ER) (AID 2283345);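 also: actives lower the bound radioligand count which means they displace the ER ligand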).
Chain of bovine Estrogen Receptor (ER), ESR1 (gene 407238) (P49884 whole entry, looked up): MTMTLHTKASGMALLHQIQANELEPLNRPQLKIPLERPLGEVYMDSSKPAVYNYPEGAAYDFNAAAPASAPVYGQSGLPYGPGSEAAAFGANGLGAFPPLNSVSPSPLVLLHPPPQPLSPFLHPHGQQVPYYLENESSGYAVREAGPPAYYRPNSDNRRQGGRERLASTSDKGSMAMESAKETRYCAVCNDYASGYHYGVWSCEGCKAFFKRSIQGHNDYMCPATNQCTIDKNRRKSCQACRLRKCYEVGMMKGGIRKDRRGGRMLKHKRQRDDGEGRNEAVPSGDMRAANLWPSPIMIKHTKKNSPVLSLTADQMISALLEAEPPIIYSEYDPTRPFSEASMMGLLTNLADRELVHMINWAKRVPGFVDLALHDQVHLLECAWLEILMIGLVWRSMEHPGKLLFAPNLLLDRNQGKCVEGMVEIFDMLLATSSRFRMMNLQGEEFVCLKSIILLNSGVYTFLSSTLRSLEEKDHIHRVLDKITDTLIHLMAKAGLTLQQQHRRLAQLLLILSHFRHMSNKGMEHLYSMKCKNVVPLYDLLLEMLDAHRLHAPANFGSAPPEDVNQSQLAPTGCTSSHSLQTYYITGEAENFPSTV
Method: NVS_NR_bER is a biochemical, single-readout assay that uses extracted gene-proteins from Bovine uterine membranes in a tissue-based cell-free assay. Measurements were taken 18 hours after chemical dosing in a 96-well plate.NVS_NR_bER is one of one assay component(s) measured or calculated from the NVS_NR_bER assay. It is designed to make measurements of radioligand binding, a form of binding reporter, as detected with scintillation counting signals by Lysate-based radiodetection technology.Data from the assay component NVS_NR_bER was analyzed into 1 assay endpoint. This assay endpoint, NVS_NR_bER, was analyzed in the positive analysis fitting direction relative to DMSO as the negative control and baseline of activity. Using a type of binding reporter, loss-of-signal activity can be used to understand changes in the binding as they relate to the gene ESR1. Furthermore, this assay endpoint can be referred to as a primary readout, because the performed assay has only produced 1 assay endpoint. To generalize the intended target to other relatable targets, this assay endpoint is annotated to the nuclear receptor intended target family, where the subfamily is steroidal.
Binding assays used specific radioligands (tritiated, iodinated) with non-radioactive competitive displacement ligands in agonist or antagonist protocols (as indicated) and various reference compounds and inhibitors to titrate specific binding to receptors and transporters. Most enzyme assays (CYPs, kinases, phosphatases, proteases, HDACs) used recombinant protein and specific substrates (fluorescence mostly, some colorimetric and radioactive) and inhibitors, followed by a biochemical separation of substrate and product. All assays for the biochemical HTS were initially run in duplicate at a single concentration (10 uM for CYP450 assays and 25 uM for all others). […] Each assay was run with positive and negative controls, and concurrent controls on every plate. The follow-up (secondary) screen tested active chemical-pairs in concentration series, as well as a few additional assays not tested in the primary screen, some selected negative inactives, and several cases re-run in the concentration series for confirmatory purposes.
In the case of `Oc1c(Cl)cc(Cl)cc1Sc1cc(Cl)cc(Cl)c1O`, the outcome is reported as “inactive”.
With `NCc1cccc(CN)c1` the outcome was “inactive”.
`CCCCCCCCCCCCOC(=O)c1cc(O)c(O)c(O)c1` was tested, and the outcome was “inactive”.
For `CCOC(=O)c1nc(C(Cl)(Cl)Cl)n(-c2ccc(Cl)cc2Cl)n1`, the outcome was “inactive”.
For `CCCCCC(C)OC(=O)COc1ccc(Cl)c2cccnc12` (centres undefined), the outcome was “inactive”.
With `c1ccc(CNc2ncnc3c2ncn3C2CCCCO2)cc1` (centres undefined) the outcome was “inactive”.
With `C=CC(=O)OCC(CO)(COCC(COC(=O)C=C)(COC(=O)C=C)COC(=O)C=C)COC(=O)C=C` the outcome was “inactive”.
In the case of `C[C@]12CC[C@@H]3c4ccc(O)cc4CC[C@H]3[C@@H]1CC[C@@H]2OC(=O)CCC1CCCC1`, the AC50 is reported as 0.0684 µM (active).
`CCCCCCc1ccc(N)cc1` was tested, and the outcome was “inactive”.
For `Nc1cc(Cl)c(-c2cc(Cl)c(N)cc2Cl)cc1Cl`, the outcome was “inactive”.
In the case of `N=C(N)c1ccc(OCCCCCOc2ccc(C(=N)N)cc2)cc1`, the outcome is reported as “inactive”.
`CCCCCCOC(=O)c1ccc(O)cc1` was tested, and the AC50 was 13 µM (active).
`COC1=CC(=O)C[C@@H](C)[C@]12Oc1c(Cl)c(OC)cc(OC)c1C2=O` was tested, and the outcome was “inactive”.
In the case of `C=CC(C)(CCC=C(C)C)OC(C)=O` (centres undefined), the AC50 is reported as 17.1 µM (active).
With `O=C(c1cc(O)c(O)c(O)c1)c1ccc(O)c(O)c1O` the outcome was “inactive”.
`O=C(Nc1cccc([N+](=O)[O-])c1)c1cc2ccccc2cc1O` was tested, and the outcome was “inactive”.
For `CC1=CC(=O)c2ccccc2C1=O`, the outcome was “inactive”.
For `COc1ccccc1NC(=O)c1cc2ccccc2cc1O`, the outcome was “inactive”.
In the case of `C=C(c1ccc(C(=O)O)cc1)c1cc2c(cc1C)C(C)(C)CCC2(C)C`, the outcome is reported as “inactive”.
In the case of `O=C1Cc2ccccc2N1c1c(Cl)cccc1Cl`, the outcome is reported as “inactive”.
With `CCc1ccccc1O` the outcome was “inactive”.
For `CCCCCCCCCCCC[N+](C)(C)CCCCCCCCCCCC`, the outcome was “inactive”.
With `Oc1ccc(Cc2ccccc2O)cc1` the outcome was “inactive”.
`NC(=NCCCCCCN=C(N)/N=C(\N)Nc1ccc(Cl)cc1)/N=C(\N)Nc1ccc(Cl)cc1` was tested, and the outcome was “inactive”.
